This excerpt belongs to a sample that is enriched for hits.
a7 integrin act: activates integrin-mediated alleviation for muscular dystrophy; Potency, µM (series often up to 38.3 µM), actives largely listed as activators; AID 624291; alpha7betagal myoblasts, beta-gal FDG fluorescence, 48 h; 350,000 tested, 0.064% active; further: nearly all actives have a fitted effect of over 60% in size
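Alpha7betagal+/- myoblasts (passage 13) were plated 16-24 hr, then exposed to compounds (1:260 dilution of DMSO stock) for 48 hours at 37C. After MPER lysis, β-galactosidase reporter activity was read as FDG fluorescence (ex 480/em 540) after 30 minutes.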
ERG-DNA inh: inhibitors of human ERG Ets domain-DNA interaction. P11308. fluorescence polarization, His-ERG Ets domain / labelled DNA. Potency, µM (top dose mostly 76.9 µM), usual class: inhibitors. 370,000 tested, 0.028% active. AID 624246; active means well fitted inhibition curve with a large enough effect in the polarisation, with a control signal flat; inconclusive means small, poorly fitted or top-dose-only effect, or effect the other way, or a change in a side signal; inactive means no such curve, though single readings can be large or run the other way; the % refers to the polarisation;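 further: polarization taken with two DNA probes labelled with fluorescein and Texas red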
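His-tagged ERG Ets domain (1 uM in the protein solution; 300mM KCl, 50mM Tris-HCl, 1mM EDTA, 1mM DTT, pH 7.5) received compound, then a probe mix of 5 nM fluorescein-DNA and 100nM Texas-615-DNA. Fluorescence polarization was read for both dyes.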
RORg inh: ROR gamma (mouse) transcription inhibition; Drosophila S2 Gal4-RORgamma UAS-luciferase reporter, 20 h; Potency, µM (doses to about 53.6 µM), most hits filed as inhibitors; 310,000 tested, 5.4% active; further: nearly all actives have a fitted effect of over 60% in size
Target sequence (P51450 whole entry, looked up, the tested form may be a part): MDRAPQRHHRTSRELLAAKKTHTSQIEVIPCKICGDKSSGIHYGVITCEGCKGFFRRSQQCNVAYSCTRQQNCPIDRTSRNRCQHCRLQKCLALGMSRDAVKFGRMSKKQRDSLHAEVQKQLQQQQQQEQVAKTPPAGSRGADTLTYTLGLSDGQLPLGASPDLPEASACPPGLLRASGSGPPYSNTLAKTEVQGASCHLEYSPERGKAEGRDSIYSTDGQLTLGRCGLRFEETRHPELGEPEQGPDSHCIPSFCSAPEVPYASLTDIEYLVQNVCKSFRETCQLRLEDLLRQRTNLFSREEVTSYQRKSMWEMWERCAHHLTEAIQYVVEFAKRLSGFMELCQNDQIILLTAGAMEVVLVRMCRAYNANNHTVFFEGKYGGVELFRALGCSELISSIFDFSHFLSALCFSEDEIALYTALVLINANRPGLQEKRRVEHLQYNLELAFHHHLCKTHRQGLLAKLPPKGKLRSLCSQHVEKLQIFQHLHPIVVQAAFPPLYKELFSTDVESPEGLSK
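Luminescence from a UAS-regulated Photinus luciferase reporter in stably transfected Drosophila Schneider cells is measured; decreased signal marks ROR gamma inhibition. Fusion expression is induced by 700 uM copper sulfate for 20 hr.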
Gal4-VP16 FLuc: counter-screen for ROR gamma inhibitors: Gal4-VP16 reporter; Drosophila S2 Gal4-VP16 UAS-luciferase, luminescence, 20 h; Potency, µM (titrated, usually from 53.6 µM), usual class: inhibitors; 310,000 tested, 3.5% active;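 further: Gal4-VP16 expression switched on by copper sulfate through the metallothionein promoter; nearly all actives have a fitted effect of over 50% in size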
Giardia kill: Giardia lamblia killing; Giardia lamblia trophozoite viability; activity change, % at 7.66 µM, hits read low; 340,000 tested, 0.15% active; AID 540267; in the data active means activity change below about -80%; inconclusive means between about -30% and that limit;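 further: parasites exposed to compound for two days anaerobically before the ATP read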
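Media and compound were dispensed first, then trophozoites at 100 cells/well; plates sat 48 hrs at 37 deg C without oxygen before ATP luminescence reagent was added and read after 15-30 min at room temperature.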
Of the large screens only hits and unclear results are named; the others gave an inactive call; ! = not confirmed by another sample. Unless noted, the call rests on the fitted dose curve; in most records, active means well fitted curve in the direction sought with a large enough effect; inconclusive means small, poorly fitted or top-dose-only effect, or another doubt; inactive means no such curve, though single readings can be large; an effect the other way counts as inactive or inconclusive.

COc1ccccc1N1C(=O)C=C(Sc2nc(C)cc(C)n2)C1=O	ERG-DNA inh inconclusive, RORg inh inconclusive, Gal4-VP16 FLuc inconclusive
Cc1cc(C)n(-c2nc(N(C)C)nc(N(C)C)n2)n1	RORg inh 2.82µM, Gal4-VP16 FLuc 7.08µM
CSc1nc(Sc2ccccc2)c2ccccc2n1	none
CNC(=S)N/N=C/c1ccc(-c2ccc(C(=O)O)cc2)o1	RORg inh 4µM
C/C(CC(=O)N1CCN(C=O)CC1)=N\NC(=O)c1cc2ccccc2cc1O	none (no result: ERG-DNA inh)
CCC(C(=O)NC1CCCC1)n1c(SCc2cccc(C)c2)nc2ccncc21 (stereo not drawn)	RORg inh 10µM
NNC(=O)c1cc2c(ccc3ccccc32)o1	none
Cc1nc2ccccc2c(=O)n1/N=C/c1ccccn1	none (no result: ERG-DNA inh)
CCOc1ccc(N2CC(NC(=O)c3ccc(S(=O)(=O)N4CCCCC4)cc3)CC2=O)cc1 (stereo not drawn)	none (no result: a7 integrin act, RORg inh, Gal4-VP16 FLuc, Giardia kill)
Cc1ccc(C)c(NC(=O)C(=O)NCCc2csc(-c3cccc(F)c3)n2)c1	none (no result: a7 integrin act, RORg inh, Gal4-VP16 FLuc, Giardia kill)
Cc1cc2cc3c(cc2nc1SCc1ccccn1)OCCO3	none
Clc1ccccc1C(c1ccccc1)(c1ccccc1)n1ccnc1	RORg inh 6.3µM!, Gal4-VP16 FLuc inconclusive (no result: a7 integrin act)
O=C(Nc1cccc(F)c1)N1CC[C@@]2(CCCN(C(=O)c3ccncc3)C2)C1	none (no result: a7 integrin act, ERG-DNA inh, Giardia kill)
OC(c1ccccc1)(c1ccccc1)C1CCN(C(=S)NC2CCCC2)CC1	RORg inh 20µM
Cc1cnc(CNc2ncnc3ccc(-c4c(C)noc4C)cc23)cn1	RORg inh inconclusive (no result: a7 integrin act, ERG-DNA inh, Giardia kill)
CCOc1ccc(C(=O)NC(=S)Nc2ccccc2N2CCOCC2)cc1Br	RORg inh 3.2µM, Gal4-VP16 FLuc 4.5µM
Cc1ccc(C)c(N2CC(C(=O)O)CC2=O)c1 (stereo not drawn)	a7 integrin act inconclusive
CCOc1ccc(NC(=S)Nc2cc(-c3ccccc3)[nH]n2)cc1	RORg inh 1.78µM, Gal4-VP16 FLuc 3.55µM
CCOC(=O)N1CCN(Cc2cc(Cl)c3cccnc3c2O)CC1	RORg inh 0.13µM, Gal4-VP16 FLuc 0.089µM
CCCNC(=S)N(Cc1ccccc1)Cc1nc2ccccc2c(=O)[nH]1	RORg inh 13µM, Gal4-VP16 FLuc inconclusive
Brc1ccc(-c2csc(N3CCCCCC3)n2)cc1	RORg inh 11.2µM, Gal4-VP16 FLuc inconclusive
COc1ccccc1-n1c(CCn2nc(C)c(Br)c2C)n[nH]c1=S	RORg inh 10µM, Gal4-VP16 FLuc inconclusive
COc1ccc(/C=N\NC(=O)C2=NNC(=O)C2C)cc1 (stereo not drawn)	RORg inh 12.6µM, Gal4-VP16 FLuc 3.16µM
O=C(CCCn1c(=S)[nH]c2cc3c(cc2c1=O)OCO3)N1CCN(c2ccc(Cl)cc2)CC1	RORg inh 6.3µM, Gal4-VP16 FLuc 5.6µM
CCCc1nn2c(=O)cc(COC(=O)c3cccc(NC(=O)COc4ccc(F)cc4)c3)nc2s1	none (no result: a7 integrin act, RORg inh, Gal4-VP16 FLuc, Giardia kill)
CCC(=O)NC(c1cccs1)c1cc([N+](=O)[O-])c2cccnc2c1O (stereo not drawn)	RORg inh 3.2µM, Gal4-VP16 FLuc 5µM
Cc1cc(C)cc(NC(=S)NCc2cccn2C)c1	RORg inh 2.8µM, Gal4-VP16 FLuc 10µM
Cc1cccc(NC(=S)NNC(=O)c2ccccc2OC(F)F)c1	RORg inh inconclusive, Gal4-VP16 FLuc inconclusive
Cc1cccc(NC(=S)NC(=O)c2cccs2)n1	RORg inh 3.55µM, Gal4-VP16 FLuc inconclusive
C(=N\Nc1nc2ccccc2[nH]1)/c1cccc2cccnc12	RORg inh 0.35µM, Gal4-VP16 FLuc 2.2µM
CCn1nc(C(=O)OC(C(=O)c2c[nH]c3ccccc23)c2ccccc2)c2ccccc2c1=O (stereo not drawn)	none
COc1ccc(NC(=O)N2CCCCC2c2cccnc2)cc1 (stereo not drawn)	none
Cc1ccsc1C(=O)N/N=C/C=C/c1ccccc1[N+](=O)[O-]	RORg inh 5.6µM, Gal4-VP16 FLuc 5.6µM
Cc1sc(NC(=O)c2cccs2)nc1-c1ccccc1	RORg inh inconclusive
C/C(=C\C(=O)c1ccccc1)Nc1ccc(O)cc1	RORg inh inconclusive
Cc1cccc(N2CCN(C(=O)CCCn3c(=S)[nH]c4cc5c(cc4c3=O)OCO5)CC2)c1C	RORg inh 3.2µM, Gal4-VP16 FLuc 4.5µM
O=C(/C=C\Nc1ccccn1)c1ccccc1	RORg inh 5µM, Gal4-VP16 FLuc 13µM
BrC/C=C/CBr	none (no result: a7 integrin act, ERG-DNA inh, Giardia kill)

Screening data as filed in PubChem BioAssay.
